FLuc modulator – qHTS profiling assay for firefly luciferase inhibitor/activator using purifed enzyme and Km concentrations of substrates (counterscreen for miR-21 project); Luciferin 4-monooxygenase (Photinus pyralis), P08659; 360,000 compounds, 6.9% hits; purified FLuc, Km substrates, luminescence inhibition; Potency, µM (doses to about 57.5 µM), without a hit: top-dose activity change, negative = inhibition, most hits filed as inhibitors;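 note: plate controls were vehicle for no effect and reference inhibitor for full effect; nearly all actives have a fitted effect of over 55% in size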
Target sequence (P08659 whole entry, looked up): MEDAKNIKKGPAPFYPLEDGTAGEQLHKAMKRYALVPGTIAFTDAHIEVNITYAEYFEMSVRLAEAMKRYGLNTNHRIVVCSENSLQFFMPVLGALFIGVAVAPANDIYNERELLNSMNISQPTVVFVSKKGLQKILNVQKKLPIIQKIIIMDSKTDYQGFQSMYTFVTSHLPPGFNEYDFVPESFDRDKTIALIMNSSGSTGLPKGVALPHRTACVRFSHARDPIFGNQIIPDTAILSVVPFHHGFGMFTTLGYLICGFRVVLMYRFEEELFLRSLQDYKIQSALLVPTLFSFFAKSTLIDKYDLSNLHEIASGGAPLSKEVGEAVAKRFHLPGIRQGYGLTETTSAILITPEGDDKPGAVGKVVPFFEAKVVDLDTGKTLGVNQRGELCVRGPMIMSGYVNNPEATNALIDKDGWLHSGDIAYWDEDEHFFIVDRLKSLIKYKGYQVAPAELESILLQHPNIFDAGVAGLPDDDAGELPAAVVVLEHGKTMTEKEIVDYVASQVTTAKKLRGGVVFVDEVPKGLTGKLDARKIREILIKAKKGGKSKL
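Purified P. pyralis luciferase, 10 nM final, with Km-level 10 uM D-luciferin and 10 uM ATP in 50 mM Tris acetate pH 7.5, 10 mM Mg acetate, 0.01% Tween-20, 0.05% BSA; 6-point qHTS titration about 60 µM downward; luminescence read.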
KinaseGlo FLuc – Counterscreen for Luciferase (Kinase-Glo TM) Inhibition | Luciferin 4-monooxygenase (Photuris pensylvanica), Q27757 | Kinase-Glo luciferase, ATP luminescence, 8 min | Potency, µM (top dose mostly 38.3 µM), without a hit: top-dose activity change, negative = inhibition, usual class: inhibitors | 200,000 compounds, 0.28% hits; note: % is set by controls: 0 for no effect and ±100 for the full control effect; nearly all actives have a fitted effect of over 60% in size
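Kinase-Glo luciferase light output from ATP and luciferin was measured with 10 uM ATP, within the enzyme's linear range. Buffer: 50 mM imidazole pH 7.2, 50 mM KCl, 7 mM MgCl2, 0.01% Tween 20, 0.05% BSA; luminescence read after 8 min at ambient temperature.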
ELG1 genotox – qHTS screen for small molecules that induce genotoxicity in human embryonic kidney (HEK293T) cells expressing luciferase-tagged ELG1; Potency, µM (top dose mostly 46 µM), without a hit: top-dose activity change, positive = activation, hits mostly activators; AID 504466, 2011; 330,000 compounds, 1.3% hits; HEK293T ELG1-luciferase reporter, luminescence, 16 h; note: % of control where 0% means no effect; nearly all actives have a fitted effect of over 60% in size
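Cells (2,000/well) expressing the ELG1-luciferase fusion are dosed by pin tool and kept 16 hr at 37 °C, 5% CO2. Signal comes from ONE-Glo luciferase reagent after 30 min at room temperature.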
NPC1 promoter act – qHTS Assay for NPC1 Promoter Activators | Potency, µM (doses to about 9.22 µM), for inactives: at the top dose activation, most hits filed as activators | AID 485313, 2010 | Huh7 NPC1 promoter luciferase reporter, 24 h | 320,000 compounds, 2.4% hits; note: % of control where 0% means no effect; nearly all actives have a fitted effect of over 60% in size
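Stably transfected Huh7 (NPC1 promoter→luciferase), 1500 cells/well in Opti-MEM + 10% FBS, 2 h settle, then compound 24 h at 37 °C. Luminescence after 10 min with Amplite reagent.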
Rab9 promoter act – qHTS Assay for Rab9 Promoter Activators. Huh7 Rab9 promoter-luciferase reporter, luminescence, 24 h. Potency, µM (titrated, usually from 9.22 µM), inactives show top-dose activation, negative = inhibition, usual class: activators. 320,000 compounds, 2.8% hits. AID 485297, 2010; note: % of control where 0% means no effect; nearly all actives have a fitted effect of over 60% in size
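Huh7 cells stably carrying a Rab9 promoter-luciferase reporter, 1500 cells per well in OP-MEM I with 10% FBS, treated with compound 24 hours at 37C. Luciferase activity read by luminescence after 10 minutes with Amplite reagent.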
SMN2 splice up – qHTS Assay for Enhancers of SMN2 Splice Variant Expression; AID 1458, 2008; 210,000 compounds, 2.8% hits; HEK293 SMN2-luciferase splicing reporter, luminescence, 30-36 h; Potency, µM (series often up to 46.1 µM), without a hit: at the highest dose activity change, positive = activation, hits mostly activators; note: % of control where 0% means no effect; nearly all actives have a fitted effect of over 55% in size
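qHTS luciferase splicing reporter: luminescence rises when SMN2 exon 7 is included in transfected HEK293 cells. Compound exposure lasted 30-36 h at 37C, with 4.5 mM final sodium butyrate as control, followed by a ONE-Glo read.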
* marks the source's active call; other numbers are inactive results; ? = inconclusive; . = no result shown; [ ] = another dose, or the depositor's remark. Compounds with a hit are over-represented: about 7.3% of the library has one in this group of screens. Calls come from the whole dose curve; as a rule, active = well fitted curve in the direction sought with a large enough effect; inconclusive = small, poorly fitted or top-dose-only effect, or another doubt; inactive = no such curve, though single readings can be large; an effect the other way counts as inactive or inconclusive. Potency is the fitted concentration of half-maximal effect.

SMILES | FLuc modulator | KinaseGlo FLuc | ELG1 genotox | NPC1 promoter act | Rab9 promoter act | SMN2 splice up
COc1ccc(CNC(=O)Nc2cccc(C)c2)cc1 | ? | -4% | ? | 3.2µM* | 4µM* | 20%
Cc1ccc(-c2cc(NC(=O)C(C)Oc3ccc(C)c(C)c3)on2)cc1 (configuration not stated) | 0% | . | . | . | . | 24%
Cc1ccc(OCc2cc(C(=O)N3CCN(C4CCCC4)CC3)no2)cc1C | ? | . | 5% | 3% | 28% | .
CCn1c(C)nc2cc(C(=O)N/N=C/c3ccc(O)cc3)ccc21 | 15µM* | -4% | 9% | 1% | -3% | 21%
c1ccc(-c2noc(-c3ccc4ccccc4c3)n2)nc1 | 0.067µM* | 10µM* | ? | -25% | -22% | 0.5µM*
CCS(=O)(=O)N1CCc2cc(C(=O)Nc3cccc(C)c3C)ccc21 | -8% | . | . | . | . | .
COc1ccc(/C=C2\SC(=O)N(CCC(=O)N(C)C3CCS(=O)(=O)C3)C2=O)cc1 (configuration not stated) | 11µM* | . | 17% | 28% | 26% | .
Cc1nn(-c2ccccc2)c(Cl)c1/C=N/NC(=O)C1COc2ccccc2O1 (configuration not stated) | 7.6µM* | -2% | 3% | -2% | -1% | 0%
N/C(=N\OC(=O)c1ccc(Br)o1)c1cccnc1 | ? | -8% | 22% | 27% | ? | .
COc1ccc(-c2nc3nc(C)c(Cc4ccccc4)c(=O)n3[nH]2)cc1 | 9.5µM* | 0% | ? | 13% | 14% | ?
COc1cccc(NC(=O)c2oc3ccccc3c2NC(=O)c2ccccc2C)c1 | -9% | . | . | . | . | -13%
COc1ccc(C(=O)COC(=O)c2cccnc2SC)cc1 | 3.8µM* | -21% | 0% | 4% | -9% | 3%
CCc1ccc(CNC(=O)c2cc(=O)[nH]c3ccc(S(=O)(=O)N4CCCCC4)cc23)cc1 | 0% | . | . | . | . | .
COc1ccc(-c2cc(C(=O)Nc3c(C)nn(Cc4ccc(F)cc4)c3C)no2)cc1OC | -4% | . | . | . | . | -11%
O=C(NC1=NCCS1)Nc1ccccc1 | 9.5µM* | -29% | ? | 1.4µM* | 1.4µM* | 10µM*
CCCCNC(=O)Nc1ccccn1 | -2% | -3% | 0% | 0% | -1% | 5µM*
CNC(=O)COC(=O)c1cccnc1SC | 1% | -3% | 0% | 1% | -1% | -7%
CCOc1ccc(NC(=O)CCc2ccc(C)o2)cc1 | -18% | . | 9% | 15% | -3% | .
Cc1ccc(C(CC(=O)Nc2cc(C)cc(C)c2)N2Cc3ccccc3C2=O)cc1 (configuration not stated) | -10% | . | . | . | . | .
O=C(O)c1[nH]c2c([N+](=O)[O-])cc([N+](=O)[O-])cc2c1C(=O)O | . | -4%[7.66 µM] | . | . | . | -1%[9.22 µM]
COc1cc(C(=O)Nc2ccc3nc4n(c(=O)c3c2)CCCC4)ccc1Br | 0% | . | -3% | -2% | -1% | .
Oc1cc(-c2ccc(N3CCCCC3)nc2)cc2cccnc12 | ? | . | 18µM* | 10% | 4% | .
Brc1ccc(-c2nnc(-c3ccco3)o2)cc1 | 8.5µM* | -7% | ? | 3.2µM* | 4µM* | .
CCC(=O)Nc1cc(C(=O)OCC(=O)c2ccccc2Cl)ccc1C | 8.5µM* | -4% | ? | ? | 3.5µM* | .
O=C(Nc1nnc(SCc2ccccc2)s1)C1=COCCO1 | ? | . | ? | 3.5µM* | 3.5µM* | .
SMILES | FLuc modulator | KinaseGlo FLuc | ELG1 genotox | NPC1 promoter act | Rab9 promoter act | SMN2 splice up
Cc1ccc(C2C(=O)N(C3CCCCCC3)CC(=O)N2CCC2=CCCCC2)cc1 (configuration not stated) | 3% | . | . | . | . | .
Cc1cc(C)c2nc(/N=C(\N)NC(=O)c3ccccc3)nc(C)c2c1 | ? | . | 1% | -5% | -7% | .
COc1ccccc1C(=O)Nc1ccc2c(c1)nc(CCNC(=O)c1ccccc1)n2C | 15µM* | . | -10% | -19% | 2% | .
CCn1cc(/C=C(\NC(=O)c2ccc(C)cc2)C(=O)NCCCn2ccnc2)c2ccccc21 | -6% | . | . | . | . | 3%
Cc1noc(NS(=O)(=O)c2ccc(NC(=O)c3oc4ccc(Cl)cc4c3C)cc2)c1C | 17µM* | . | 16% | -2% | 16% | .
N#CC1=C(N)N(c2ccc(F)cc2)C2=C(C1c1ccc(O)cc1)S(=O)(=O)CC2 (configuration not stated) | 21µM* | ? | 1% | 0% | 1% | -31%
COC(=O)c1ccc(NN=Nc2ccc(C)cc2)cc1 | 6.7µM* | -3% | ? | 0.79µM* | 1.1µM* | 11µM*
Cc1ccc(C(=O)O/N=C(\N)Cc2ccc([N+](=O)[O-])cc2)c(Cl)c1 | 21µM* | . | 4% | -3% | -1% | .
Oc1c(C=Nc2ccc(Cl)cn2)sc2ccccc12 | 0.34µM* | . | 5.8µM* | ? | ? | .
NC(=O)c1ccccc1OCC(=O)Nc1ccc2c(c1)CCC2 | 15µM* | . | 6% | 22% | ? | .
Cc1cc(/C=C2\SC(=S)NC2=O)cc(C)c1O | 8.5µM* | . | 16% | 2% | -2% | .
CCc1nc2ccccc2c(C(=O)Oc2cccc3cccnc23)c1C | 15µM* | -3% | -10% | 7% | 12% | -19%
CCNC(=S)NNC(=O)c1cc(-c2cc(C)ccc2C)nc2ccccc12 | 19µM* | 6% | -4% | -5% | -1% | -18%
COc1ccc(NC(=O)CC2C(=O)N(c3ccc(C)cc3)C(=O)N2CCc2ccccc2)cc1 (configuration not stated) | 0% | . | . | . | . | 27%
COc1cc(Nc2nc3ccccc3c3nnc(C)n23)cc(OC)c1 | -16% | . | . | . | . | .
O=C(Nc1ccc2[nH]c(=S)sc2c1)Nc1ccccc1F | 21µM* | . | 0.58µM* | 0.11µM* | 0.13µM* | .
COc1cccc(-c2nn(-c3ccccc3)cc2C(=O)NCC(=O)O)c1 | 9.5µM* | 0% | -4% | 1% | -2% | 4%
CCOc1ccccc1Nc1ccc2cc(S(=O)(=O)N3CCCCC3)ccc2n1 | -2% | . | . | . | . | .
CCOc1ccc(NC(=O)c2ccc3nc(Cc4ccccc4)oc3c2)cc1 | 0% | . | . | . | . | .
COc1ccccc1CC(=O)Nc1ccc2c(c1)CCC2 | ? | 3% | 4% | -4% | 1% | -9%
Cc1ccc(C(=O)O/N=C/c2c(Cl)n(C)c3ccccc23)cc1 | 2.7µM* | -5% | -1% | 0% | 0% | ?
CCn1cc(S(=O)(=O)c2ccc(C)cc2C)c(=O)c2cc(F)c(N3CCCC3)cc21 | 2% | . | . | . | . | .
Fc1ccc(-n2nnc(-c3cccnc3Cl)n2)cc1 | 2.4µM* | . | 5.8µM* | 1.6µM* | 0.35µM* | .
Oc1ccc(N=Nc2n[nH]c(-c3ccc(Br)cc3)n2)cc1 | 7.6µM* | 1% | 6% | 12% | -9% | 16µM*
